In the library only some 6.6% were active in any assay of this set; here they are far more common.
KB-V1 cytotox – KB-V1 MDR subline cytotoxicity; Potency, µM (doses to about 46.1 µM), usual class: cytotoxic; 400,000 compounds, 3.4% hits; KB-V1 MDR cells viability, CellTiter-Glo, 72 h; also: % is scaled to controls: 0 for no effect and ±100 for the full control effect; nearly all actives have a fitted effect of over 60% in size
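Cytotoxicity toward P-gp-expressing KB-V1 cells was determined as loss of CellTiter-Glo luminescence after 72 h at 37 degrees C. Compounds were tested in quantitative HTS format across a concentration range, with curves fitted to normalized data.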
HT1080 IDH1KD tx – kills HT-1080 cells with IDH1 knockdown. 360,000 compounds, 2% hits. HT-1080 IDH1 knockdown viability, ATP luminescence, 48 h. Potency, µM (top dose mostly 46.1 µM), for inactives: at the highest dose activity, negative = toxicity, usual class: cytotoxic. AID 686971;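 also: 0% = DMSO wells and -100% = cell-free medium wells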
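Viability of IDH1-knockdown HT-1080 fibrosarcoma cells was assessed by CellTiter-Glo after 48 h at 37 °C with titrated compound; concentration-effect curves were classified by fit quality and response size.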
TGFb inhibitor – blocks TGF-b signaling; HepG2 CAGA-GFP TGF-b/SMAD3 reporter, GFP fluorescence, 18 h; TGF-beta stimulated, 500 pg/mL final; 410,000 compounds, 1.2% hits; Potency, µM (highest dose often 46.1 µM), without a hit: at the highest dose activity, negative = inhibition, actives largely listed as inhibitors; also: % is scaled to controls: 0 for no effect and ±100 for the full control effect; nearly all actives have a fitted effect of over 65% in size
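Using HEPG2 CAGA-GFP reporter cells at 1000 cells/well, we pinned test compounds, stimulated with recombinant TGF-beta (500 pg/mL final) and measured total well GFP after 18 h.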
HepG2 tox – kills HepG2 cells in TGF-b inhibitor counter-screen; HepG2 CAGA-GFP viability, ATP luminescence, 18 h; Potency, µM (series often up to 46.1 µM), for inactives: top-dose activity change, negative = cytotoxicity, most hits filed as cytotoxic; 410,000 compounds, 0.76% hits; AID 588856
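CellTiter-Glo luminescence gave cytotoxicity after 18 hours at 37 degrees C. The cells were HepG2 CAGA-GFP in 1% FBS DMEM, stimulated with 500 pg/mL TGF-beta after compound addition. %Activity was normalised to no-cell wells (complete cell-killing) and DMSO (no toxicity), and curves were fitted and classified.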
HT1080NT lethal – kills 2HG-producing HT-1080-NT fibrosarcoma cells | AID 686970 | 360,000 compounds, 1.6% hits | Potency, µM (doses to about 46.1 µM), for the others: top-dose activity, negative = less viability, hits mostly cytotoxic | HT-1080-NT fibrosarcoma viability, CellTiter-Glo ATP luminescence, 48 h;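 also: NT is the 2HG producing partner of a matched IDH1 knockdown line; 0% = DMSO-treated cells and -100% = media-only wells without cells; nearly all actives have a fitted effect of over 55% in size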
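A 48-hour cytotoxicity screen used HT-1080-NT cells plated 2 hours before compound delivery. ATP-based CellTiter-Glo luminescence measured viability, normalized to DMSO and no-cell controls.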
KB-3-1 cytotox – kills parental KB-3-1 adenocarcinoma cells; 400,000 compounds, 1.4% hits; Potency, µM (doses to about 46.1 µM), hits mostly cytotoxic; KB-3-1 viability, CellTiter-Glo ATP luminescence, 72 h; also: % is scaled to controls: 0 for no effect and ±100 for the full control effect; nearly all actives have a fitted effect of over 60% in size
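KB-3-1 parental drug-naive adenocarcinoma cells in DMEM/10% FBS, incubated 72 h at 37 C with pin-transferred compounds across a concentration series. Viability by CellTiter-Glo luminescence; concentration-response curves fitted after normalization.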
Numbers without * were called inactive; i = inactive; ? = inconclusive; . = not tested or not shown. Calls follow the shape of the dose curve; as a rule, active = well fitted curve in the direction sought with a large enough effect; inconclusive = small, poorly fitted or top-dose-only effect, or another doubt; inactive = no such curve, though single readings can be large; an effect the other way counts as inactive or inconclusive. Potency is read from the fitted curve at half-maximal effect.

SMILES	KB-V1 cytotox	HT1080 IDH1KD tx	TGFb inhibitor	HepG2 tox	HT1080NT lethal	KB-3-1 cytotox
COc1ccc([C@H]2CC(=O)C=C(c3cc(C=O)ccc3OC)C2)cc1	?	15µM*	?	-18%	?	16µM*
O=C(COC(=O)CCN1C(=O)C2CC=CCC2C1=O)Nc1ccc([N+](=O)[O-])cc1 (stereo not given)	i	0%	8%	6%	0%	i
COc1ccc([C@H]2CC(=O)C=C(c3cc(Cl)ccc3OC)C2)cc1	?	?	?	4%	?	?
C/C(=N\NC(=O)Cc1ccccc1)c1ccc(Br)s1	i	20%	5%	-2%	13%	i
CCc1cccc(NC(=O)CC(c2ccc(OC)cc2)N2Cc3ccccc3C2=O)c1 (stereo not given)	.	.	3%	-14%	.	.
Cc1cccc(-n2ncc(C(=O)NCc3ccccn3)c2C2CCN(C(=O)OC(C)(C)C)CC2)c1	.	.	-12%	-30%	.	.
CCc1cc(SC#N)cc(C)c1NC(=O)CCl	i	?	7.1µM*	-88%	?	?
CCCn1c(CCC(=O)Nc2cccc(C)c2C)nc2cccnc21	?	.	4%	8%	.	i
O=C(c1cc(COc2ccc(F)cc2Cl)on1)N1CCC(OCc2cccnc2)CC1	?	-6%	?	-13%	-2%	i
Fc1cc2[nH]c(=S)[nH]c2c(Br)c1N1CCSCC1	?	?	-13%	0%	-29%	2.1µM*
COc1ccc(NC(=O)CC2C(=O)N(c3ccc(F)cc3)C(=O)N2Cc2ccc3c(c2)OCO3)cc1 (stereo not given)	i	.	-15%	-26%	.	i
CCOC(=O)/C=C(\C)Sc1cc(O)c2ccccc2c1O	i	23µM*	3.2µM*	5.6µM*	23µM*	i
c1ccc2c(N3CCCCC3)nc(N3CCCC3)nc2c1	16µM*	0%	?	-35%	-7%	i
O=C(O)c1ccc(Nc2c3ccccc3nc3ccccc23)cc1	i	-14%	0%	-29%	-18%	i
O=C(c1cccc(COCC(F)(F)C(F)F)c1)N1CCN(c2ccccc2)CC1	15µM*	-18%	?	0%	2%	i
Brc1ccc2c(c1)C(c1ccc(N3CCOCC3)cc1)=NNC(c1cccs1)=N2	i	-18%	-9%	-25%	-4%	i
Cc1cc(Cl)ccc1OCC(=O)N(Cc1ccco1)Cc1ccccc1F	.	.	-8%	-90%	.	.
CCCOc1ccc(C2C(=O)N(C3CCCCCC3)CC(=O)N2CCC)cc1OC (stereo not given)	.	.	-5%	-28%	.	.
O=S(=O)(c1ccccc1)c1cnc(-c2cccnc2)nc1-c1ccc(Cl)cc1Cl	i	?	-2%	-29%	-15%	?
COc1ccc(C(=O)C[C@@H]2OC[C@H](C)N2S(=O)(=O)c2ccc(C)cc2)cc1OC	?	-5%	.	.	0%	i
CCOC(=O)C1=C[C@@H](C2CCCCC2)N(S(=O)(=O)c2ccc([N+](=O)[O-])cc2)[C@H]1c1ccccc1	i	8.2µM*	?	-10%	?	i
CC(C)CN(CCCNC(=O)c1cc(-c2ccc(Br)s2)nc2ccccc12)CC(C)C	i	.	14%	-13%	.	i
CCn1cc(C(=O)NCCCN(C)c2ccccc2)c(=O)c2cc(S(=O)(=O)N(C)C)ccc21	i	8%	14%	-3%	3%	i
CCOC(=O)N1CCN(C(=O)C(c2ccccc2)c2ccccc2)CC1	4.1µM*	0%	-31%	-3%	1%	i
CC(=O)Nc1cccc(NC(=O)C(=O)NCCc2csc3nc(-c4ccccc4F)nn23)c1	i	.	-4%	1%	.	i

Screening data as filed in PubChem.
